Assay results reported in PubChem BioAssay AID2315 (National Center for Advancing Translational Sciences (NCATS), 2010).
Hit rate of the full screen: of about 290,000 compounds, about 27,000 (9.3%) were called active. For the sample, actives were picked, then their nearest neighbours and some compounds at random. Values without a mark were called inactive. Cut-off read from the data, not from the text of the source: active = inhibition mostly above about 28% (no sharp cut-off); inactive = mostly below about 43%.

Test: A qHTS for Small Molecule Inhibitors of Shiga Toxin; note: 0% is about no effect
Conditions: Vero cells, Shiga toxin protein synthesis inhibition reporter; at 38.7 µM, stronger effect = higher value

Compared with `CCN(c1cccc(C)c1)S(=O)(=O)c1ccc(-c2coc(C)n2)cc1`, `Cc1ccc(S(=O)(=O)c2c[nH]c3ccc(C)cc3c2=O)cc1` is higher in inhibition: -6.9% for the first, -5.73% for the second.

Compared with `O=C(CCl)NNc1nc(-c2ccccc2)c2cc(Cl)ccc2n1`, `Cc1nc(C(=O)Nc2ccc(Cl)cc2)sc1C1(C)CC(c2ccccc2)=NO1` (centres undefined) is higher in inhibition: -6.68% for the first, -2.44% for the second.

First: C=CCn1c(C23CC4CC(CC(C4)C2)C3)n[nH]c1=S
Second: O=C(Nc1ccc(S(=O)(=O)Nc2ncccn2)cc1)C12CC3CC(CC(C3)C1)C2
The inhibition of the first is lower: -6.65% for the first, 17.2% for the second.

Going from `CCCc1nc2ccccc2c(C(=O)OCC(=O)c2ccc3c(c2)NC(=O)CO3)c1CC` to `CC(=O)c1c(C)[nH]c(C(=O)COC(=O)c2cccc(S(=O)(=O)N(C)c3ccccc3)c2)c1C`, the inhibition rises from 7.85% to 8.98%.

Going from `O=C(Nc1c2c(nc3ccccc13)CCCC2)c1ccccc1Br` to `CC(NC(=O)c1cccc2ccccc12)c1ccc2c(c1)CCCC2` (centres undefined), the inhibition falls from 13.1% to -3.09%.

First: Cc1cc(Cl)c(S(=O)(=O)NCC2CCCO2)cc1OCC(N)=O (centres undefined)
Second: Cc1cc(Cl)c(S(=O)(=O)N(C)C)cc1OCC(N)=O
The inhibition of the first is lower: -1.08% for the first, 9.4% for the second.

Compared with `O=C(NCc1ccco1)/C(=C\c1cccc([N+](=O)[O-])c1)NC(=O)c1ccco1`, `Cc1ccc(N(C(=O)CNC(=O)c2ccco2)C(C(=O)NC2CCCC2)c2ccncc2)cc1` (centres undefined) is lower in inhibition: 2.57% for the first, -7.6% for the second.

Going from `O=C(CNC(=O)C1COc2ccccc2O1)N/N=C/c1cc(Br)c(O)c(Br)c1` (centres undefined) to `O=C(N/N=C\c1cc(Br)c(Br)o1)C1COc2ccccc2O1` (centres undefined), the inhibition rises from -3.37% to 10.7%.

First: CCCNC(=O)COc1coc(CN2CCN(Cc3ccccc3)CC2)cc1=O
Second: CC1(C)Cc2cccc(OCC(=O)NCc3ccccc3)c2O1
The inhibition of the first is lower: -16.7% for the first, 21.1% for the second.

Compared with `COCCNC(=O)C(c1ccc(C)cc1)N(C(=O)CCC(=O)Nc1ccccn1)c1cccc(C)c1` (centres undefined), `COCCNC(=O)CN(Cc1ccco1)C(=O)CCC(=O)Nc1nccs1` is lower in inhibition: 32.2% for the first, -8.05% for the second.

First: O=C(Cc1ccc([N+](=O)[O-])cc1)Nc1ccc(C(=O)N2CCOCC2)cc1
Second: Cn1nccc1C(=O)N1CCCC(C(=O)c2ccc(Oc3ccccc3)cc2)C1 (centres undefined)
The inhibition of the first is higher: 7.91% for the first, -15.3% for the second.

First: Cc1ccc(CN(C)Cc2cc(=O)oc3cc(C)c(Cl)cc23)cc1
Second: Cc1cc(C)cc(NC(=O)CCN2C(=O)c3ccccc3C2=O)c1
The inhibition of the first is higher: 7.75% for the first, -3.25% for the second.

First: Cc1cnc(C(=O)OCC(=O)N2CCc3ccccc32)cn1
Second: NC(=O)N1CCc2ccccc21
The inhibition of the first is higher: -4.93% for the first, -9.66% for the second.

Going from `CC1CCc2c(sc3nc4n(c(=O)c23)CCS4)C1` (centres undefined) to `C=CCn1c(SCc2c(C)noc2C)nc2sc3c(c2c1=O)CCC(C)C3` (centres undefined), the inhibition falls from 33.9% to -12.7%.

First: COc1cccc(N2CCN(c3ccc4nnc(CCC(=O)N5CCN(C)CC5)n4n3)CC2)c1
Second: CN1CCN(NC(=O)c2ccc(S(=O)(=O)N3CCCCCC3)cc2)CC1
The inhibition of the first is higher: -1.7% for the first, -4.86% for the second.

Compared with `C/C(CC(=O)Nc1ccc(Cl)cc1)=N\NC(=O)C(=O)NCCO`, `CC(C)CNC(=S)Nc1ccc(F)cc1` is higher in inhibition: 12% for the first, 13.2% for the second.

Going from `COCCNC(=O)COc1ccc(C)c(C)c1` to `Cc1ccc(NC(=O)COc2ccc(/C=N\NC(=O)c3cccnc3)cc2)cc1C`, the inhibition falls from 20.4% to 11.2%.

First: CC(=O)N1c2ccc(S(=O)(=O)N3CCCC(C(=O)Nc4ccc(C)cc4C)C3)cc2CC1C (centres undefined)
Second: Cc1cc(C)cc(NC(=O)C2CCCN2S(=O)(=O)c2cccc3cccnc23)c1 (centres undefined)
The inhibition of the first is lower: -2.6% for the first, -0.303% for the second.

Compared with `CNC(=O)C(=O)N/N=C/c1ccccn1`, `O=C(N/N=C/c1ccccn1)c1cccc(NC(=O)c2ccc(Cl)cc2)c1` is lower in inhibition: 35.4% for the first, 24.3% for the second.

Going from `O=C(CNC(=O)c1cccnc1)N/N=C/c1cccnc1` to `O=C(NN=C1CCC(=NNC(=O)c2cccnc2)CC1)c1cccnc1`, the inhibition rises from -13% to 45.2%.

Going from `O=C(N/N=C/c1ccc(O)c2ccccc12)c1cccnc1` to `COc1cccc(/C=N/NC(=O)c2[nH]nc3c2CCc2ccccc2-3)c1O`, the inhibition falls from 24.3% to 12.7%.

Compared with `COc1ccc(CNC(=O)/C(C#N)=C/c2cccc(OC)c2OC)cc1`, `COc1cc2cc(C(=O)N/N=C/c3cccc(OC)c3OC)[nH]c2cc1OC` is higher in inhibition: -10.4% for the first, 3.08% for the second.

Going from `Cn1c(C(=O)N2CCCC(C(=O)NCc3ccccc3)C2)cc2sccc21` (centres undefined) to `COC(=O)C1CCN(C(=O)c2cc(=O)[nH]c3ccccc23)CC1`, the inhibition falls from 18.4% to -11.7%.

Compared with `CC(C)CNC(=O)C(=O)NCc1ccccc1`, `CC1(C)C(C=C(Cl)Cl)C1C(=O)NC(O)C(=O)c1ccccc1` (centres undefined) is lower in inhibition: 15.5% for the first, -9.33% for the second.

First: CCOC(=O)C1=C(C(=O)OCC)C(C(=O)OCC)N(S(=O)(=O)C(F)(F)F)c2ccccc21 (centres undefined)
Second: CCOC(=O)c1ccccc1CN1C(=O)c2ccccc2S1(=O)=O
The inhibition of the first is higher: 18.6% for the first, -3.65% for the second.

Compared with `Cc1cccc2[nH]c(CN(C)C(=O)C3CCC(=O)N(CCc4ccccc4)C3)nc12` (centres undefined), `CN(CCc1ccccn1)C1CCCN(S(=O)(=O)c2ccccc2Cl)C1` (centres undefined) is lower in inhibition: 17.9% for the first, -6.64% for the second.

First: CCCc1ccc(OCC(O)CN2CCN(CCO)CC2)cc1 (centres undefined)
Second: CCOC(=O)C1(Cc2cccc(OC)c2)CCN(C(C)COC)CC1 (centres undefined)
The inhibition of the first is lower: -3.37% for the first, -0.932% for the second.

Going from `O=C(COc1nsnc1N1CCOCC1)Nc1ccccc1Cl` to `O=C(O)CSc1nnc(-c2ccc3c(c2)OCO3)n1-c1ccccc1`, the inhibition rises from 5.96% to 37%.

Compared with `CCOc1cc(/C=C/c2nc3ccccc3c(=O)[nH]2)cc(Br)c1OC`, `COc1ccc(/C=C2\SC(=S)N(CCC(=O)Nc3cccc(C(=O)O)c3)C2=O)cc1OC` is lower in inhibition: 31.4% for the first, 2.9% for the second.

First: CCOC(=O)C1(Cc2cccc(OC)c2)CCCN(S(=O)(=O)c2cccnc2)C1 (centres undefined)
Second: COc1ccc(S(=O)(=O)N2CCOC2CNC(=O)C(=O)NCc2ccncc2)cc1OC (centres undefined)
The inhibition of the first is higher: -9.17% for the first, -13.1% for the second.

Going from `Cn1c(SCC(=O)N2CCCC2)nnc1-c1ccc2c(c1)OCO2` to `CCn1c(CSc2nc(C)cc(C)n2)nnc1SCC(N)=O`, the inhibition falls from 38.6% to -9.49%.

Going from `CCC(C(=O)NCc1cccnc1)n1nc(C)c2sc3ccccc3c2c1=O` (centres undefined) to `Cc1nc(C(=O)NCc2ccccc2)sc1C1(C)CC(c2cccnc2)=NO1` (centres undefined), the inhibition falls from -2.63% to -4.88%.

First: C=CCn1c(SCc2c(C(=O)OC)sc(N)c2C(=O)OC)nnc1-c1ccc(Cl)cc1
Second: CC(=O)c1cnc(SCCN2C(=O)c3ccccc3C2=O)nc1C
The inhibition of the first is lower: -13.4% for the first, -12.2% for the second.

First: CCN(C(=O)COC(=O)c1cc(NS(=O)(=O)c2ccc(Cl)c([N+](=O)[O-])c2)ccc1O)C1CCCCC1
Second: Cc1nc(CN(C)C(=O)CC2C(=O)NCCN2Cc2ccc(F)cc2)cs1 (centres undefined)
The inhibition of the first is higher: -7.83% for the first, -21.9% for the second.

First: COCc1c(C(=O)N/N=C\c2cccnc2)nnn1-c1nonc1N
Second: N#CCC(=O)N/N=C/c1cn(Cc2ccc3ccccc3c2)c2ccccc12
The inhibition of the first is higher: -0.307% for the first, -10.8% for the second.

Compared with `Cc1cccc(N2C(=O)C3C(c4ccccc4)OC4(C(=O)c5ccccc5C4=O)C3C2=O)c1` (centres undefined), `Cc1cccc(N2C(=O)c3cccnc3C2=O)c1` is higher in inhibition: -11.8% for the first, 23.8% for the second.

Going from `Cc1ccc(SCCN2C(=O)NC(C)(C)C2=O)cc1` to `CC[C@H](C)[C@H](NC(=O)[C@H](Cc1ccc(O)cc1)NC(=O)[C@@H](NC(=O)[C@H](CCCN=C(N)N)NC(=O)[C@@H](N)CC(=O)O)C(C)C)C(=O)N[C@@H](Cc1cnc[nH]1)C(=O)N1CCC[C@H]1C(=O)N[C@@H](Cc1ccccc1)C(=O)O`, the inhibition rises from 5.57% to 15%.

With `O=C(COC(=O)c1c2c(nc3ccccc13)CCCC2)c1ccc(Br)s1` the inhibition was 91.1% (active).
With `Cc1cc(Cl)c(S(=O)(=O)Nc2ccc3c(c2)OCCO3)cc1OCC(N)=O` the inhibition was 99.8% (active).
For `O=C(N/N=C/c1cc2c(cc1Br)OCO2)C1COc2ccccc2O1` (centres undefined), the inhibition was 77.9% (active).
In the case of `O=C(c1cnn2ccccc12)N1CCc2ccccc21`, the inhibition is reported as 97.7% (active).
With `CCCn1nnc2sc3c(c2c1=O)CCC(C)C3` (centres undefined) the inhibition was 90.4% (active).
With `CCc1ccc(NC(=O)C(=O)N/N=C(\C)CC(=O)NCCOC)cc1` the inhibition was 63.4% (active).
For `O=C(N/N=C/c1ccccn1)C12CC3CC(CC(C3)C1)C2`, the inhibition was 0% (active).
In the case of `O=C(N/N=C/c1ccccn1)c1cccnc1`, the inhibition is reported as 39.2% (active).
With `O=C(N/N=C/c1ccccn1)c1ccc(S(=O)(=O)N2CCCCCC2)cc1` the inhibition was 184% (active).
With `Cc1cc(/C=N/NC(=O)c2cccnc2)c(C)n1CC(C)C` the inhibition was 80.1% (active).
With `CC(C)CNC(=O)C(=O)Nc1ccc(N(C)C)cc1` the inhibition was 55.1% (active).
With `CCOC(=O)c1cc2n(c1N)-c1ccccc1C2=O` the inhibition was 72.9% (active).
In the case of `CCOC(=O)C1(Cc2cccc(OC)c2)CCCN(C(=O)CCSC)C1` (centres undefined), the inhibition is reported as 81.2% (active).
In the case of `Cn1c(SCc2nc3ccccc3s2)nnc1-c1ccc2c(c1)OCO2`, the inhibition is reported as 59% (active).
In the case of `C=CCn1c(SCC(N)=O)nnc1-c1cc2c(s1)CCC(CC)C2` (centres undefined), the inhibition is reported as 76.9% (active).
For `Cc1cccc(N2C(=O)NC(=O)/C(=C\c3cnn(-c4ccccc4)c3)C2=O)c1`, the inhibition was 65.5% (active).
For `Cc1nc(-c2ccc(Cl)cc2)sc1C1(C)CC(c2ccccc2F)=NO1` (centres undefined), the inhibition was 42% (active).
In the case of `Nc1ccc(SCCN2C(=O)c3ccccc3C2=O)cc1`, the inhibition is reported as 85% (active).
For `CCOC(OCC)c1ccc(/C=C\c2nccc(N)n2)cc1`, the inhibition was 62.4% (active).
With `COc1cccc(/C=N\NC(=O)C2=NNC(=O)C2C)c1O` (centres undefined) the inhibition was 66.4% (active).
